PubChem BioAssay (NCI)
About 83,000 compounds went through this panel and 20% of them were active in at least one assay; those are over-represented in the sample as a whole.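 96-well plates, one dose, 48 hours. Percent growth reported; active if below 10.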 The source made the active and inactive calls.

System: HL-60(TB) leukemia
Assay: NCI-60 one-dose screen, 48 h (100 = growth as untreated, 0 = no growth, -100 = all killed)
Details: 10 µM unless noted

Structure (SMILES) | growth
O=C1c2c(c3c4cc(O)ccc4oc3c3[nH]c4ccccc4c23)C(=O)N1O | 9.22% (active)
O=C(CSc1nnc(-c2ccc(Cl)cc2)n1-c1ccccc1)Nc1ccc(F)cc1 | 95.3% (inactive)
CCCSc1nc(Nc2ccc(/C(C)=N\NC(N)=S)cc2)c(C#N)c(-c2ccccc2)n1 | 64% (inactive)
COc1cc2nc(Cl)nc(Nc3cccc(C4=Nc5c(N)nc(N)nc5NC(c5ccc6c(c5)OCO6)C4)c3)c2cc1OC (centres undefined) | 68.4% (inactive)
CN1CCN(Cc2ccc(NC(=O)c3cncc(C#Cc4cnc5ccc(NCCCO)nn45)c3)cc2C(F)(F)F)CC1 | -8.59% (active)
Oc1ccc(-c2nc3ccc(/C(=N\N=C\c4ccc(Cl)cc4)c4ccccc4)cc3[nH]2)cc1 | 27.5% (inactive)
CC(=O)c1ccc(NC(=O)COc2ccc(C3SCC(=O)N3c3ccc(Br)cc3)cc2)cc1 (centres undefined) | 96.7% (inactive)
CC(=O)/C(N=Nc1ccc2oc(=O)ccc2c1)=C(\C)O | -15.3% (active)
Cc1ccc(-c2nc(C(Cl)Cl)nc3cc(-c4ccccc4)nn23)cc1 | -12% (active)
COC(=O)N1CCN(CCNCc2ccc(NC(=O)c3ccc(C)c(C#Cc4cnc5cccnn45)c3)cc2C(F)(F)F)CC1 | -12.3% (active)
C=CCn1c(SCC(=O)c2ccc(Br)cc2)nnc1-c1c[nH]c2ccccc12 | 92.3% (inactive)
CC1(C)CC[C@]2(CN)CC[C@]3(C)C(=CC[C@@H]4[C@@]5(C)CCCNC(C)(C)[C@@H]5CC[C@]43C)[C@H]2C1 | 87% (inactive)
CCOC(=O)c1cccnc1Nc1ccc(NC(=O)Nc2ccc(Cl)c(C(F)(F)F)c2)cc1 | 29.4% (inactive)
Clc1ccc2oc3c(OCCCn4ccnc4)c4ccccc4nc3c2c1 | 73.1% (inactive)
C#C[C@]1(O)CC[C@H]2[C@@H]3CC=C4c5sc(Nc6ccc(Cl)cn6)nc5CC[C@]4(C)[C@H]3CC[C@@]21C | 6.4% (active)
Nc1c(C(=O)Nc2ccc(Cl)cc2)sc2nc(-c3cnccn3)cc(-c3cccs3)c12 | 58.3% (inactive)
CCN(CC)CCOc1ccc(C(=C(C)Cc2ccc(OC)cc2)c2ccc(OCCN(CC)CC)cc2)cc1 | -42.3% (active)
COC[C@]12CC[C@@H](C)[C@H](C)[C@H]1C1=CC[C@@H]3[C@@]4(C)CCCNC(C)(C)[C@@H]4CC[C@@]3(C)[C@]1(C)CC2 | -47.1% (active)
O=C(Nc1ccc(F)c(F)c1)c1cc(-c2ccc(F)cc2F)ccc1O | -30.8% (active)
CC(=O)Nc1cccc(Nc2nc(N[C@@H](C)c3ccccc3)c3ccccc3n2)c1 | -50.7% (active)
COc1ccccc1/C=C/C=N/NC1=NC2C(S1)N(C)C(=O)N2c1ccccc1 (centres undefined) | -25.7% (active)
Cc1ccc2c(n1)C(=O)C(Cl)=C(Nc1cccc(C(=O)OC(C)(C)C)c1)C2=O | 16.7% (inactive)
Cc1c(C(=O)/C=C/c2ccc(Cl)cc2)nnn1-c1ccc2oc(=O)ccc2c1 | 92.9% (inactive)
N/C(=N\C(N)=N\c1nc2ccccc2s1)c1ccc2ccccc2c1 | 99.8% (inactive)
